Laboratory results from PubChem BioAssay AID1259343 (VanderVen Lab, College of Veterinary Medicine, Cornell …, 2017).
Hit rate of the full screen: of about 6,200 compounds, about 2,900 (47%) were called active. Rule as the data show it: active = inhibition above about 50%; inactive = the rest. The set was probably picked from earlier hits. This is one part of the list.

experiment: Mycobacterium tuberculosis growth inhibition, primary screen (AID 1259343); details: inhibition: at 10 µM, stronger effect = higher value; outcome: 10 uM

Compound | inhibition
Cc1cccc2nc(-c3ccc(C(C)(C)C)cc3)c(NC(C)(C)C)n12 | 73.6% (active)
CCN(CC)c1ncnc(N2CCC(c3ccccc3)CC2)c1N | 56.1% (active)
CC(NC(=O)CCl)c1cc2ccccc2o1 (centres undefined) | 58.8% (active)
Cc1nc2scc(-c3cccs3)c2c(=O)n1-n1cccc1 | 87.8% (active)
CC(C)=CCCC(C)=CC=NNc1ccc([N+](=O)[O-])cc1 | 62% (active)
C=CCSc1nnc(NC(=O)c2cc(Br)ccc2Cl)s1 | 9.41% (inactive)
COc1ccc(-c2csc(C(C#N)C(=O)CC3C=CCC3)n2)cc1 (centres undefined) | 79.7% (active)
CSc1nc2c(c(-c3ccc(O)cc3)c1C#N)CCC2 | 48.4% (inactive)
CCCCN(C)C(=O)c1cc(-c2ccc(C)s2)[nH]n1 | 25.6% (inactive)
CN(Cc1ccc(Cl)cc1)c1nccc(-c2cc(C(=O)O)ccn2)n1 | 17.6% (inactive)
COc1ccc2oc(=O)cc(-c3cc4cc(Br)ccc4o3)c2c1 | -2.37% (inactive)
CC1CCN(c2nnc(C(=O)Nc3ccccc3)c3ccccc23)CC1 | 24.6% (inactive)
Cc1cccc2sc(NC(=O)C3CC4CCC3C4)nc12 (centres undefined) | 85.8% (active)
CCCCCC(=O)NN=Cc1ccc([N+](=O)[O-])cc1 | 100% (active)
NCCc1cccc(OCCCc2ccccc2)c1 | 57.2% (active)
Cc1cn2nc(Sc3ccc4c(c3)OCCCO4)sc2n1 | 33.4% (inactive)
CCc1ccc(CNC(=O)c2ccc(Cl)s2)s1 | 45% (inactive)
CCCOC(=O)c1ccc(NC(=O)c2cc(CCC)[nH]n2)cc1 | 65% (active)
O=C(O)c1cc2cc(Cl)sc2s1 | 37% (inactive)
Nc1ccc(-c2nc(-c3ccccc3)c3cc(N)ccc3n2)cc1 | 29.6% (inactive)
S=C(Nc1cccc(I)c1)NC1CCCCC1 | 93.2% (active)
CC(=O)Nc1ccc(Sc2nc(C)cc(C)c2C#N)cc1 | -11.9% (inactive)
c1ccc(-n2nnc3c(SCc4cccnc4)ncnc32)cc1 | 61.4% (active)
O=S(=O)(c1cc(Cl)cc(Cl)c1O)N1CCOCC1 | 19.4% (inactive)
CCCCOC(=O)Nc1cc(C)c(Cl)cc1OC | 45.3% (inactive)
COc1ccc(Cl)cc1C(=O)Nc1cc(C2CC2)nn1-c1nc(C)cc(=O)[nH]1 | 99.9% (active)

Compound | inhibition
CN(Cc1ccc2nsnc2c1)Cc1nc(-c2ccc3c(c2)OCO3)no1 | 84.1% (active)
c1ccc(Cn2nnc3c(SCc4cccnc4)ncnc32)cc1 | -31.8% (inactive)
Oc1ccccc1CN1CCCC(Nc2cccc(F)c2)C1 (centres undefined) | 72.9% (active)
Cc1ccc(-c2cnc(C(O)c3ccc(Cl)c(F)c3)[nH]2)cc1 (centres undefined) | 42.2% (inactive)
O=C(Nc1nnc(-c2ccc3c(c2)CCCC3)o1)c1ccc([N+](=O)[O-])s1 | 101% (active)
Clc1ccccc1Cc1noc(CN2CCN(Cc3ccccc3)CC2)n1 | 51.2% (active)
CN(C)c1cc(-c2noc(Cc3ccccc3Cl)n2)ccn1 | 67% (active)
COC(=O)CC1CC(=O)C2C(=O)c3c(OC)ccc(Br)c3C2C1 (centres undefined) | 28.1% (inactive)
CCc1cc(=O)[nH]c(-n2nc(C)cc2NC(=O)/C=C/c2ccc3c(c2)OCO3)n1 | 100% (active)
Cc1cc(=O)[nH]c(-n2nc(C3CC3)cc2NC(=O)c2c(F)cccc2F)n1 | 99.2% (active)
O=C(Cn1nc(-c2ccc(F)cc2)oc1=O)N1CCSc2ccccc21 | 80.5% (active)
COc1ccc(NC(=O)c2sc(=O)n(CCOc3ccc(F)cc3)c2C)cc1OC | 27.4% (inactive)
O=C(CCl)NCCCCCCCCCNC(=O)CCl | 93.8% (active)
Cc1csc(CCNC(=O)C2CC2c2ccc(Cl)cc2)n1 (centres undefined) | 79.1% (active)
CC(Oc1ccc(-n2cnc(-c3ccccc3)c2)cc1)C(N)=O (centres undefined) | 43.6% (inactive)
CC(C)CCNC(=O)c1ncc(Cl)c(Cl)c1Cl | 81.3% (active)
Cc1ccc(CSc2nc(CC(=O)NCc3ccco3)cs2)cc1 | 90.2% (active)
CC(C)c1cnc(COc2ccc(Br)nc2)o1 | 38.6% (inactive)
O=[N+]([O-])c1cc(S(=O)(=O)C(F)(F)F)ccc1N1CCN(c2ccccc2F)CC1 | 24.3% (inactive)
c1ccc(CN2CCN(c3nc(-c4cccnc4)nc4ccccc34)CC2)cc1 | 26.4% (inactive)
C=CCSc1nc2sc(C(=O)O)c(C)c2c(=O)[nH]1 | 26.3% (inactive)
Fc1cc(F)cc(Oc2ccc3c(C4CC4)noc3n2)c1 | 95.3% (active)
CCCc1ccc(C(O)c2ncc(-c3cccc(F)c3)[nH]2)cc1 (centres undefined) | 35.4% (inactive)
Cc1ccc(C(C)CCN2CCC(C(=O)Nc3ccc(-n4cccn4)cc3)CC2)o1 (centres undefined) | 81.8% (active)
O=c1[nH]c2cc(Cl)c(Br)cc2o1 | 81.6% (active)
c1cc(-c2nc3cc(Oc4ccc5oc(-c6ccncc6)nc5c4)ccc3o2)ccn1 | 32.7% (inactive)

Compound | inhibition
CC1(C)CC2CC(C)(CN2C(=S)NC(=O)c2cccs2)C1 (centres undefined) | 96.2% (active)
CN(C)c1ccc(Nc2nc(-c3cccs3)cs2)cc1 | 18.8% (inactive)
O=C(c1ccc(-c2ccc(O)cc2)nc1)N1CCC(CCc2ccccc2)CC1 | 83.7% (active)
Cc1ccc(C)c(-c2cc(C(=O)NCCC(=O)NCc3ccc(F)cc3)no2)c1 | 71.3% (active)
CC1CCc2sc(C(=O)NCc3ccc4c(c3)OCO4)cc2C1 (centres undefined) | -11% (inactive)
c1coc(-c2nnc(SCc3nnc(-c4cccs4)o3)o2)c1 | -25.9% (inactive)
Cc1cc(=O)[nH]c(=S)[nH]1 | 0.31% (inactive)
N#Cc1c(NC(=O)c2ccc([N+](=O)[O-])s2)sc2c1CCCC2 | 99.4% (active)
O=C(NCc1ccccc1F)c1cccc(COCC(F)(F)C(F)F)c1 | 68.7% (active)
NC(=O)c1ccccc1OCc1csc(COc2ccc(F)cc2)n1 | 15.8% (inactive)
CC(C)CSc1ncnc2c1cnn2-c1ccccc1 | 59.5% (active)
Clc1ccc(-c2noc(CN3CCN(c4ncnc5ccccc45)CC3)n2)cc1 | 71.1% (active)
O=[N+]([O-])c1cc(Br)c(O)c(Br)c1 | 98.7% (active)
O=C1C(=Cc2ccc(Br)s2)CCc2ccccc21 | 0.54% (inactive)
O=C(Nc1ncc(Cl)s1)c1ccc(Cl)cn1 | 81.3% (active)
C(=NNc1ccc2ccccc2n1)c1ccccn1 | -19.7% (inactive)
Cc1ccc(-c2csc(N)n2)cc1 | 101% (active)
CN(Cc1c(F)cccc1Cl)c1cncc(-n2cccn2)n1 | 83.7% (active)
O=C(N=C1N=C2N=CC=CN2Cc2ccccc21)Nc1ccc(Cl)c(Cl)c1 | 88% (active)
COc1ccc(OC)c(-c2nc3ccc(Br)cn3c2NC2CCCCC2)c1 | 10.8% (inactive)
O=C(C=Cc1cccs1)c1cccs1 | 15.1% (inactive)
CN1CCC(CNc2ccc3ncc(-c4cccc(OC(F)(F)F)c4)n3n2)CC1 | 44.6% (inactive)
COc1ccc(C(=O)N2CCOC(CCc3ccccc3)C2)cc1F (centres undefined) | 57.4% (active)
Cc1cc2nc(CN(C)Cc3nc(Cc4cccc(C(F)(F)F)c4)no3)[nH]c2cc1C | inactive
OCC1(Cc2ccccc2F)CCCN(Cc2nc(-c3ccccc3)cs2)C1 (centres undefined) | 13.4% (inactive)
NC(Cc1ccc(Cl)cc1)c1csc(Nc2nccc(C(F)(F)F)n2)n1 (centres undefined) | 63.1% (active)

Compound | inhibition
Cc1cc(C)n(CC(O)COc2ccc3c(c2)CCC3)n1 (centres undefined) | 70.7% (active)
CC(=O)c1cccc(CN2CCC(C(=O)Nc3ccc(-c4cccc(C)c4)cc3)CC2)c1 | 86.5% (active)
CNC(=O)c1ccc(N2CC=C(c3ccc(O)cc3)CC2)nn1 | 91.4% (active)
CCOc1ccc(N=Cc2cccc([N+](=O)[O-])c2)cc1 | 96.3% (active)
O=C1c2ccccc2NC2(CCCC2)N1CC(F)(F)F | 85.2% (active)
Cc1ccc2nc(-c3ccc(NS(C)(=O)=O)cc3)sc2c1 | 29.5% (inactive)
COc1ccc(-c2nc(Nc3ccc(Cl)nc3)sc2C)cc1 | 25.9% (inactive)
CC1Cc2cc(-c3cc(C(=O)O)no3)ccc2O1 (centres undefined) | 27.8% (inactive)
CC(C)(C)c1cc2nc(C(=O)O)cc(-c3ccc(Cl)cc3)n2n1 | 83.5% (active)
COc1cccc(OCc2nc(-c3ccc(Br)o3)no2)c1 | 93.8% (active)
Cc1nn(-c2ccccc2)c2[nH]cc(C(=O)Nc3ccc(N(C)C)cc3)c(=O)c12 | 29% (inactive)
CCN(CC)C(=O)COC(=O)c1cc(-c2cc(C)sc2C)nc2onc(C)c12 | -34.1% (inactive)
O=C(Nc1ccc(-c2nc3ccccc3o2)cc1)C1CCN(C(=O)C2CCCCO2)CC1 (centres undefined) | 34.5% (inactive)
CCOc1ccc(OCCOc2cccc(C(F)(F)F)c2)cc1 | 84.9% (active)
CCOC(=O)C1(Cc2cccc(Cl)c2)CCCN(C(=O)CCC(F)(F)F)C1 (centres undefined) | -43.9% (inactive)
COc1ccc(-n2nnc3c(SCC(=O)Nc4ccccc4)ncnc32)cc1 | 68.2% (active)
O=S(=O)(Nc1nc2ccccc2nc1Cl)c1cccc(C(F)(F)F)c1 | 38.5% (inactive)
O=C1NC(=O)/C(=C/c2csc(-c3ccccc3)n2)S1 | 59.2% (active)
COc1cccc(NC(=O)N2CCC(Cc3ccc(F)cc3)CC2)c1 | 47.7% (inactive)
COc1ccc2c(CC(=O)Nc3nc(CN4CCCCC4)cs3)coc2c1 | 26.5% (inactive)
Cc1sc(NC(=O)CC2(CC(=O)O)CCCCC2)c(C#N)c1C | -8.62% (inactive)
COc1ccc(OCCSc2nnc(-c3ccc(OC)c(OC)c3)o2)cc1 | 91.1% (active)
Brc1ccc(Cc2nnnn2CCn2cccn2)cc1 | 25.9% (inactive)
CCN1C(=O)SC(Nc2ccc(OC)cc2)C1=O (centres undefined) | 78.9% (active)
Cc1cccc(CSc2ncnc3c2nnn3Cc2ccc(F)cc2)c1 | 15.2% (inactive)
O=S(=O)(Nc1cnc(Br)cn1)c1cccc(Cl)c1 | 10.2% (inactive)
